# Experimental data as given in PMC5540273 (PLoS ONE, 2017).
# Like-named read-outs stand apart in the source and are kept apart here.
# Experiments:
# [1] = tested on: SgK110; details: concentration: 1 μM, replicates: in singlicate; n = 1
# [2] = tested on: T1, TAK1; details: concentration: 1 μM, replicates: in singlicate; n = 1
# T1 construct: gene MAP3K7
# [3] = tested on: TAOK1; details: concentration: 1 μM, replicates: in singlicate; n = 1
# [4] = tested on: TAOK2; details: concentration: 1 μM, replicates: in singlicate; n = 1
# [5] = tested on: TAOK3; details: concentration: 1 μM, replicates: in singlicate; n = 1
# [6] = tested on: TBK1; details: concentration: 1 μM, replicates: in singlicate; n = 1
# [7] = tested on: TEC; details: concentration: 1 μM, replicates: in singlicate; n = 1
# [8] = tested on: TESK1; details: concentration: 1 μM, replicates: in singlicate; n = 1
# [9] = tested on: TGFBR1; details: n = 1
# [10] = tested on: TGFBR2; details: concentration: 1 μM, replicates: in singlicate; n = 1
# [11] = tested on: TIE1; details: concentration: 1 μM, replicates: in singlicate; n = 1
# [12] = tested on: T2, TIE2; details: concentration: 1 μM, replicates: in singlicate; n = 1
# T2 construct: gene TEK
# [13] = tested on: TLK1; details: concentration: 1 μM, replicates: in singlicate; n = 1
# [14] = tested on: TLK2; details: concentration: 1 μM, replicates: in singlicate; n = 1
# [15] = tested on: TNIK; details: concentration: 1 μM, replicates: in singlicate; n = 1
# [16] = tested on: TNK1; details: concentration: 1 μM, replicates: in singlicate; n = 1
# [17] = tested on: TNK2; details: concentration: 1 μM, replicates: in singlicate; n = 1
# [18] = tested on: TNNI3K; details: concentration: 1 μM, replicates: in singlicate; n = 1
# [19] = tested on: T3, TRKA; details: concentration: 1 μM, replicates: in singlicate; n = 1
# T3 construct: gene NTRK1
# [20] = tested on: TRKB; details: concentration: 1 μM, replicates: in singlicate; n = 1
# [21] = concentration: 1 μM, replicates: in singlicate
# 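Further: KINOMEscan kinase panel screen.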
compound,measurement,setting,value
O=c1cc(N2CCOCC2)nc2n(Cc3cccc(Cl)c3)ccn12 [GSK2296823],%Inh,[1],0%
same,%Inh,[2],0%
same,%Inh,[3],0%
same,%Inh,[4],0%
same,%Inh,[5],0%
same,%Inh,[6],38%
same,%Inh,[7],1%
same,%Inh,[8],0%
same,%Inh,[9]; [21],0%
same,%Inh,[10],0%
same,%Inh,[11],16%
same,%Inh,[12],0%
same,%Inh,[13],0%
same,%Inh,[14],0%
same,%Inh,[15],0%
same,%Inh,[16],0%
same,%Inh,[17],28%
same,%Inh,[18],1%
same,%Inh,[19],0%
same,%Inh,[20],0%
O=C(c1ccc(-c2cc(-c3c[nH]nc3-c3ccccn3)ccn2)cc1)N1CCCC1 [GW792479],%Inh,[1],6%
same,%Inh,[2],0%
same,%Inh,[3],0%
same,%Inh,[4],45%
same,%Inh,[5],0%
same,%Inh,[6],59%
same,%Inh,[7],8%
same,%Inh,[8],20%
same,%Inh,[9]; 1 µM,93.6%
same,%Inh,[10],39%
same,%Inh,[11],0%
same,%Inh,[12],27%
same,%Inh,[13],0%
same,%Inh,[14],0%
same,%Inh,[15],48%
same,%Inh,[16],21%
same,%Inh,[17],0%
same,%Inh,[18],0%
same,%Inh,[19],0%
same,%Inh,[20],0%
COc1ccc(NC(=O)Nc2ccc(C)c(-c3ccc(C(=O)Nc4ccncc4)cc3)c2)cc1 [GSK1398475],%Inh,[1],0%
same,%Inh,[2],0%
same,%Inh,[3],0%
same,%Inh,[4],0%
same,%Inh,[5],0%
same,%Inh,[6],6%
same,%Inh,[7],3%
same,%Inh,[8],19%
same,%Inh,[9]; [21],3%
same,%Inh,[10],0%
same,%Inh,[11],0%
same,%Inh,[12],0%
same,%Inh,[13],19%
same,%Inh,[14],0%
same,%Inh,[15],0%
same,%Inh,[16],0%
same,%Inh,[17],17%
same,%Inh,[18],17%
same,%Inh,[19],0%
same,%Inh,[20],0%
Cl.Cl.c1ccc(-c2cc3ccncc3cc2OC2CCNCC2)cc1 [GSK1122999],%Inh,[1],0%
same,%Inh,[2],0%
same,%Inh,[3],0%
same,%Inh,[4],0%
same,%Inh,[5],4%
same,%Inh,[6],21%
same,%Inh,[7],12%
same,%Inh,[8],7%
same,%Inh,[9]; [21],2%
same,%Inh,[10],0%
same,%Inh,[11],1%
same,%Inh,[12],0%
same,%Inh,[13],0%
same,%Inh,[14],7%
same,%Inh,[15],0%
same,%Inh,[16],6%
same,%Inh,[17],27%
same,%Inh,[18],26%
same,%Inh,[19],0%
same,%Inh,[20],0%
N#Cc1ccc(Oc2ccc(Nc3ncnc4cc[nH]c34)cc2Cl)cc1,%Inh,[1],0%
same,%Inh,[2],7%
same,%Inh,[3],0%
same,%Inh,[4],0%
same,%Inh,[5],0%
same,%Inh,[6],24%
same,%Inh,[7],0%
same,%Inh,[8],5%
same,%Inh,[9]; [21],1%
same,%Inh,[10],5%
same,%Inh,[11],0%
same,%Inh,[12],20%
same,%Inh,[13],22%
same,%Inh,[14],0%
same,%Inh,[15],9%
same,%Inh,[16],0%
same,%Inh,[17],2%
same,%Inh,[18],26%
same,%Inh,[19],17%
same,%Inh,[20],0%
CSc1nn2c(=O)cc(N3CCOCC3)nc2n1Cc1cccc(Cl)c1Cl [GSK2347225],%Inh,[1],0%
same,%Inh,[2],0%
same,%Inh,[3],2%
same,%Inh,[4],0%
same,%Inh,[5],3%
same,%Inh,[6],10%
same,%Inh,[7],18%
same,%Inh,[8],7%
same,%Inh,[9]; [21],0%
same,%Inh,[10],0%
same,%Inh,[11],14%
same,%Inh,[12],2%
same,%Inh,[13],4%
same,%Inh,[14],0%
same,%Inh,[15],3%
same,%Inh,[16],3%
same,%Inh,[17],24%
same,%Inh,[18],15%
same,%Inh,[19],1%
same,%Inh,[20],0%
FC(F)(F)c1cc(Nc2nccc(-c3c(-c4ccc(Cl)cc4)nn4ncccc34)n2)ccc1Cl [GW829351],%Inh,[1],23%
same,%Inh,[2],0%
same,%Inh,[3],0%
same,%Inh,[4],2%
same,%Inh,[5],0%
same,%Inh,[6],2%
same,%Inh,[7],0%
same,%Inh,[8],0%
same,%Inh,[9]; [21],21%
same,%Inh,[10],0%
same,%Inh,[11],0%
same,%Inh,[12],0%
same,%Inh,[13],0%
same,%Inh,[14],0%
same,%Inh,[15],12%
same,%Inh,[16],21%
same,%Inh,[17],0%
same,%Inh,[18],0%
same,%Inh,[19],0%
same,%Inh,[20],0%
COc1ccc(-c2oc3ncnc(N)c3c2-c2ccc(OC)cc2)cc1 [SB-589132],%Inh,[1],0%
same,%Inh,[2],0%
same,%Inh,[3],0%
same,%Inh,[4],0%
same,%Inh,[5],0%
same,%Inh,[6],0%
same,%Inh,[7],15%
same,%Inh,[8],36%
same,%Inh,[9]; [21],7%
same,%Inh,[10],12%
same,%Inh,[11],1%
same,%Inh,[12],9%
same,%Inh,[13],0%
same,%Inh,[14],0%
same,%Inh,[15],0%
same,%Inh,[16],45%
same,%Inh,[17],44%
same,%Inh,[18],50%
same,%Inh,[19],52%
same,%Inh,[20],74%
CN1c2ccc(-c3ccc(C(=O)NCCO)cc3)cc2-c2[nH]ncc2S1(=O)=O,%Inh,[1],0%
same,%Inh,[2],63%
same,%Inh,[3],0%
same,%Inh,[4],30%
same,%Inh,[5],0%
same,%Inh,[6],31%
same,%Inh,[7],1%
same,%Inh,[8],17%
same,%Inh,[9]; [21],0%
same,%Inh,[10],0%
same,%Inh,[11],0%
same,%Inh,[12],3%
same,%Inh,[13],22%
same,%Inh,[14],30%
same,%Inh,[15],43%
same,%Inh,[16],52%
same,%Inh,[17],10%
same,%Inh,[18],3%
same,%Inh,[19],0%
same,%Inh,[20],0%
CCC(CC)(CC)n1cnc2c(N)ncnc21 [SKF-97620],%Inh,[1],8%
same,%Inh,[2],6%
same,%Inh,[3],48%
same,%Inh,[4],2%
same,%Inh,[5],22%
same,%Inh,[6],15%
same,%Inh,[7],35%
same,%Inh,[8],0%
same,%Inh,[9]; [21],52%
same,%Inh,[10],0%
same,%Inh,[11],21%
same,%Inh,[12],8%
same,%Inh,[13],27%
same,%Inh,[14],2%
same,%Inh,[15],100%
same,%Inh,[16],6%
same,%Inh,[17],0%
same,%Inh,[18],0%
same,%Inh,[19],41%
same,%Inh,[20],26%
